Measured values published in PubChem BioAssay (Tox21).
Several values for one entry are separate records, joined by “and”; a condition that tells them apart may be missing. Equal values may be shown once. Inconclusive results are not listed. Where a structure was tested more than once in an assay, its records may differ in their call. Activity calls are given as the source filed them. Calls come from the whole dose curve; as a rule, active = well fitted cell-killing curve with a large enough effect in the repeat runs; inconclusive = weak or mixed curves; inactive = flat fitted curve, though single readings scatter. Starred links: 1 amine or outer side, 2 acyl side, 3 side chain; linkers in the order of their positions; H or OH if unused. Positions of bridges follow the written chain, without caps; N, C: chain ends. Non-standard residues stand in square brackets, D forms with d. Residues, ends and D or L forms follow the SMILES beside them. Chains are numbered I, II in the order given. Actinocin(9to1) = Cc1c2oc3c(C)ccc(C(=O)[*:1])c3nc-2c(C(=O)[*:2])c(N)c1=O; NMeV = CN[C@H](C(=O)O)C(C)C; Sar = CNCC(=O)O

assay: qHTS assay to identify small molecule antagonists of the estrogen related receptor (ERR) signaling pathway from Tox21 library - cell viability counter screen (AID 1224834); conditions: ERR reporter cells viability, CellTiter-Fluor, 17.5 h; series mostly up to 92.4 µM; viability change, negative = cytotoxic: at the top concentration; note: nearly all actives have a fitted effect of over 30% in size
Source text: National Center for Advancing Translational Sciences [NCATS]
NIH Chemical Genomics Center [NCGC]
U.S. Environmental Protection Agency [EPA]
National Institutes of Environmental Health Sciences [NIEHS]
National Toxicology Program [NTP]
U.S. Food and Drug Administration [FDA]
Estrogen related receptors (ERRs), the first orphan nuclear receptors discovered, play an important role in the control of cellular energy metabolism. ERRs are required for high-energy production in response to the environmental challenges. ERR-alpha was also identified as an adverse marker for breast cancer progression; ERR-alpha-positive tumors have a poor prognosis. To screen and to identify environmental compounds that perturb the ERR signaling pathways could provide valuable information for potential therapeutic or preventive measures in the treatment of metabolic disease. To differentiate true ERR antagonists or agonist from cytotoxic substances, the assay is multiplexed with cell viability assay.
Tox21 Assay Protocol Summary:
The ERR cells were dispensed at 2,000 cells/5 ul/well in 1536-well white plates using a Multidrop dispenser. After the assay plates were incubated at a 37 C/5% CO2 incubator for 6 hours, 23 nL of compounds dissolved in DMSO, positive and negative controls or DMSO only was transferred to the assay plate by a pin tool. The plates were incubated at 37 C for 17.5 hours. 1 ul/well of CellTiter-Fluor reagent was added into the assay plates using a Flying Reagent Dispenser. After 30-minute incubation at 37 C/5% CO2, the fluorescence intensity in the plates was measured using a ViewLux plate reader.
% is set by controls: 0 for no effect and ±100 for the full control effect; potency is the fitted concentration of half-maximal effect.

Row | Structure (SMILES) | viability change, negative = cytotoxic | Potency
1 | CC(C)(O)CCC(C)(C)O | 2.41% (inactive) | –
2 | CCCCCCC(O)CCCCCCCCCCC(=O)O (stereo not given) | – | inactive
3 | O=C(O)c1cccc(C(=O)O)c1 | – | inactive
4 | COc1ccc(Cc2cnc(N)nc2N)cc1OC | -0.0165% [at 42.5 µM] (inactive) | –
5 | O=C(O)CCc1ccccc1 | 0.114% (inactive) | –
6 | O=C1NCC2(CCN(CCc3ccccc3)CC2)O1 | -7.37% [at 42.5 µM] (inactive) | –
7 | c1ccc2n[nH]nc2c1 | – | inactive
8 | Cc1c2oc3c(C)ccc(C(=O)N[C@@H]4C(=O)N[C@H](C(C)C)C(=O)N5CCC[C@H]5C(=O)N(C)CC(=O)N(C)[C@@H](C(C)C)C(=O)O[C@@H]4C)c3nc-2c(C(=O)N[C@@H]2C(=O)N[C@H](C(C)C)C(=O)N3CCC[C@H]3C(=O)N(C)CC(=O)N(C)[C@@H](C(C)C)C(=O)O[C@@H]2C)c(N)c1=O (I: T[dV]P[Sar][NMeV] / II: T[dV]P[Sar][NMeV]; ester I:1-I:C, II:1-II:C; linker I:N-II:N via Actinocin(9to1)) | – | 7.48 µM (active) and 188 nM (active)
9 | CC(=O)C1=C(C)[C@@H]2C[C@@]3(C1)[C@H](C)CC[C@H]3C2(C)C | – | inactive
10 | CC(C)(C)NCC(O)c1cc(O)cc(O)c1 (stereo not given) | 2.58% [at 42.5 µM] (inactive) | –
11 | COc1ccc(COC(C)=O)cc1 | – | inactive
12 | CC(COc1ccccc1)N(CCCl)Cc1ccccc1 (stereo not given) | -2.57% [at 42.5 µM] (inactive) | –
13 | N[C@@H]1CONC1=O | 3.29% [at 42.5 µM] (inactive) | –
14 | CC(=O)CC(C)=O | -4.5% (inactive) | –
15 | c1ccc2c(c1)-c1cccc3c1c-2cc1ccccc13 | – | inactive
16 | CO[Si](OC)(OC)c1ccccc1 | 1.8% (inactive) | –
17 | O=C(O)Cn1cnnn1 | -0.428% [at 42.5 µM] (inactive) | –
18 | O | – | inactive
19 | CCCC(=O)c1ccccc1 | 1.99% (inactive) | –
20 | Cc1c(O)cccc1C(=O)N[C@@H](CSc1ccccc1)[C@H](O)CN1C[C@H]2CCCC[C@H]2C[C@H]1C(=O)NC(C)(C)C | – | 8.41 µM (active) and 11.9 µM (active)

Row | Structure (SMILES) | viability change, negative = cytotoxic | Potency
21 | CC1=CC(=O)c2ccccc2C1=O | – | 61.1 µM (active) and inactive
22 | NCCO | 0.488% (inactive) | –
23 | O=C(Nc1ccccc1SSc1ccccc1NC(=O)c1ccccc1)c1ccccc1 | – | 43.5 µM (active) and 48.6 µM (active)
24 | CCC[C@H](N[C@@H](C)C(=O)N1[C@H](C(=O)O)C[C@@H]2CCCC[C@@H]21)C(=O)OCC | – | inactive
25 | CC1COc2c(N3CCN(C)CC3)c(F)cc3c(=O)c(C(=O)O)cn1c23 (stereo not given) | 0.43% [at 42.5 µM] (inactive) | –
26 | CN1C(=O)c2ccc([N+](=O)[O-])cc2C1=O | 4.85% (inactive) | –
27 | CC(C)CCOCc1ccccc1 | 1.21% (inactive) | –
28 | NC(=Nc1ccccc1)Nc1ccccc1 | 1.31% [at 42.5 µM] (inactive) | –
29 | COC(=O)c1cccc(C(=O)OC)c1 | – | inactive
30 | CNC1(C)C2CCC(C2)C1(C)C (stereo not given) | 5.99% [at 42.5 µM] (inactive) | –
31 | O=S(=O)(O)c1ccc2nc(-c3ccccc3)[nH]c2c1 | – | inactive
32 | CCCCCCCCCCCCCCCCCl | 1.81% [at 19 µM] (inactive) | –
33 | Nc1nc(=S)c2[nH]cnc2[nH]1 | – | 11.9 µM (active) and 4.33 µM (active)
34 | CCCCCC(=O)O[C@]1(C(C)=O)CC[C@H]2[C@@H]3CCC4=CC(=O)CC[C@]4(C)[C@H]3CC[C@@]21C | – | 48.2 µM (active) and 29.8 µM (active)
35 | Cc1scc2c1N(C(=O)CN1CCN(C)CC1)c1ccccc1NC2=O | 3.17% [at 42.5 µM] (inactive) | –
36 | CCOC(=O)C(C)C(C)=O (stereo not given) | 3.72% (inactive) | –
37 | COC(=O)[C@H]1[C@H]2C[C@@H]3c4[nH]c5cc(OC)ccc5c4CCN3C[C@H]2C[C@@H](OC(=O)c2cc(OC)c(OC)c(OC)c2)[C@@H]1OC | – | 22.3 µM (active)
38 | C=C(C)C(=O)O | – | inactive
39 | O=C(Oc1ccccc1)c1ccccc1O | – | inactive
40 | Cc1cc(OCCOCC[N+](C)(C)Cc2ccccc2)ccc1C(C)(C)CC(C)(C)C | – | 54.2 µM (active) and 16.8 µM (active)
